# Over roughly 33,000 sequences, “E-score (-0.5 to 0.5)” has its median near -0.035; the highest 2% begin near 0.35. The sample holds the highest values, similar sequences and a random draw of the others, so the mix is not that of the screen.
# Biological target: T1, Pdr3 (UniProt P33200)
# T1 sequence: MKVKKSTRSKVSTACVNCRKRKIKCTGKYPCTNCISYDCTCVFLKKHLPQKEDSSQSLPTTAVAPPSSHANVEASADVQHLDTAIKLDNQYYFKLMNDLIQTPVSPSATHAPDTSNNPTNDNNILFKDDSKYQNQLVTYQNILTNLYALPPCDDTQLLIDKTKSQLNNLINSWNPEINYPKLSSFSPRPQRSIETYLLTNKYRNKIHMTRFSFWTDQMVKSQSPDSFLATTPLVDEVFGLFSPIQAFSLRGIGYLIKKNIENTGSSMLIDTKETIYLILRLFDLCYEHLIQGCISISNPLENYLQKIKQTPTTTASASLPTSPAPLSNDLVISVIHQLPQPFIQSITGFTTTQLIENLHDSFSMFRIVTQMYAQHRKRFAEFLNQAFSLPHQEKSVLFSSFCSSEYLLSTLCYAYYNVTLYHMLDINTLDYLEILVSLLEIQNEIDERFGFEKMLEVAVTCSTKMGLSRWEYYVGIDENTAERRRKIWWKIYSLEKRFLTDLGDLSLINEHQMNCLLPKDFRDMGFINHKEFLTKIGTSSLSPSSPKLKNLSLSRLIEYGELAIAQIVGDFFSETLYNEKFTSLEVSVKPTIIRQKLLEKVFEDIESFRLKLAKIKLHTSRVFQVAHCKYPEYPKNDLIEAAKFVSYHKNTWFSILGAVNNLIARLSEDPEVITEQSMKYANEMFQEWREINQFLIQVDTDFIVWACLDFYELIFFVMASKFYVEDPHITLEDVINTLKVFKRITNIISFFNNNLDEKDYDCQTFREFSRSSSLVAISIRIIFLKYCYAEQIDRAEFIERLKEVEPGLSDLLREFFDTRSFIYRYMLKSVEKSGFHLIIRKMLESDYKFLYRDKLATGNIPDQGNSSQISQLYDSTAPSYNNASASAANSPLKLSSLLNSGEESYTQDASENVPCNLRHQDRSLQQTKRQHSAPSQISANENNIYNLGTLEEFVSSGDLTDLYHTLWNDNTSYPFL
# Assay: PBM E-score (8-mer binding enrichment) (E-score (-0.5 to 0.5)); higher = stronger / more preferred TF binding
# Details: protein concentration: 200 nM; construct: GST-full length
# Protocol: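 Universal 'all 10-mer' protein binding microarrays (Agilent AMADID 015681) probed with GST-tagged S. cerevisiae TFs (full-length or DBD) made by in vitro transcription/translation (PURExpress), about 100-200 nM. Bound TF was detected with fluorescent anti-GST. Each ungapped 8-mer (which stands for itself and its reverse complement) is scored by the PBM enrichment score (E-score), a modified Wilcoxon-Mann-Whitney statistic from -0.5 to +0.5, computed with the Universal PBM Analysis Suite. Scale: above 0.35 generally sequence-specific binding.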
row,Sequence,PBM E-score
1,GACTCACC,-0.126
2,AGGAGCGA,-0.199
3,CCGGCCGG,0.472
4,CTCCGCGC,0.368
5,TAAACGGA,0.366
6,ACGGAACC,0.487
7,ACTTGGTG,-0.141
8,AGGAACAG,-0.195
9,CTATCCAC,0.0063
10,GAGCGGAA,0.415
11,TTCAGAAA,-0.195
12,ACCGTTAG,-0.208
13,CAAGGTAC,-0.25
14,GGAGTAAC,0.0889
15,GCTCCGAA,0.361
16,AGGACCCG,0.17
17,CCGAGAAG,0.183
18,ATCTCTTA,-0.0707
19,ACAAAGTA,-0.0427
20,AATTCGAA,-0.148
21,CGTACGGA,0.281
22,CCTCCGCC,0.169
23,ATGCGCGC,0.275
24,CCTAGACG,0.012
25,ATGCCGGC,0.341

row,Sequence,PBM E-score
1,ATCGGAAA,0.407
2,TGTCGGAA,0.383
3,ACCGGACT,0.285
4,AAATCGGA,0.326
5,ATCTTCGA,-0.115
6,CGGGATGA,0.369
7,TACTGATA,0.0935
8,AGGCGGAA,0.35
9,ACGGGAAA,0.277
10,CCCGCCGG,0.373
11,ACTGAGCG,-0.185
12,GCGCCGGA,0.384
13,ACCGCGAG,-0.00369
14,GGCGGCGA,0.243
15,AGCGGAAT,0.392
16,TACGACTA,-0.179
17,AAAACCAA,-0.0135
18,CGACCACA,-0.0427
19,AAACGGAT,0.377
20,ACCGGGCC,0.25
21,CGCTGTAG,-0.00377
22,TATCCCGA,0.305
23,GGGACGAA,0.162
24,CAGAATAG,-0.0833
25,CCGACGGA,0.413

row,Sequence,PBM E-score
1,CAAGGCGA,-0.174
2,CCTCAACC,-0.118
3,CTAGTCTC,-0.269
4,CCCGAATA,0.14
5,CGACCGGA,0.358
6,ACGATCCA,-0.0267
7,ACGGACTC,0.205
8,AAACTCTT,-0.264
9,AGGTTTTG,-0.197
10,AAAGGCAA,-0.0369
11,AAGCCGGA,0.392
12,GTTGCGGA,0.236
13,CTGAGGAC,-0.0292
14,GAACGGAC,0.259
15,ACGCCGGC,0.385
16,CCGGACTC,0.363
17,AACAGATC,-0.0307
18,CTCGCGAG,0.192
19,CAGGCGTA,-0.145
20,GGGAAACC,0.149
21,TCAGAAGA,-0.178
22,ATGCTCTC,-0.108
23,TAGCCGGA,0.372
24,CTGTTCCC,0.0618
25,CTGATGCA,0.0307

row,Sequence,PBM E-score
1,ATCTTCCC,0.268
2,ATACGGAT,0.241
3,ACAGTAAA,-0.0539
4,ATTTCCCC,0.0635
5,CGTTGCCC,0.101
6,CGTCGGAA,0.411
7,CTTACCAA,-0.108
8,CCGATCCC,0.175
9,CATGAACG,-0.0457
10,ACGGAAGC,0.427
11,GTACGGAC,0.278
12,CCGTTTTC,0.202
13,GACGGAGA,0.322
14,ATCTCAGG,0.00088
15,GATTCCGC,0.455
16,ACGGCTAG,-0.152
17,CCGCCCGC,0.241
18,GGTTCCCA,-0.0344
19,CCTGCAGA,-0.0209
20,GGTTCCGA,0.476
21,TCCCGGCA,0.323
22,AGCCGGCG,0.372
23,GGGATCCA,0.222
24,AACGGATT,0.334
25,ACCTCCGT,0.204

row,Sequence,PBM E-score
1,AATTTTAG,-0.194
2,CCGTGTCA,0.24
3,AGTGCGGG,0.185
4,AGTTCCAC,-0.00065
5,ATTCCGGA,0.481
6,ACATTCCG,0.439
7,CCGAAAGC,0.136
8,ACGCGGAT,0.244
9,AAGATAGA,-0.184
10,CCCTTCCG,0.392
11,GGGGGAAA,0.138
12,CCGGAATC,0.471
13,CCTCTAAC,-0.199
14,ACGGAGCG,0.337
15,AGTTGCCG,0.196
16,ACTTGCTG,-0.278
17,AGGCTTTC,-0.203
18,CTCGGAGC,0.276
19,ATGTTCAG,-0.207
20,GATTTAAA,-0.159
21,GGATAAAC,0.195
22,GAGCATTA,-0.0816
23,ACGGCCTA,0.131
24,ACGCGGAC,0.229
25,GATTCCCC,0.0929

row,Sequence,PBM E-score
1,CGGAAAGC,0.415
2,ACGGGCAC,0.025
3,CCTTTCCC,0.235
4,TCCTCGCA,-0.0258
5,GCAGAATA,-0.0373
6,ACCGCGTC,0.0777
7,TGCAATAA,-0.00943
8,CGCTTAAC,0.0421
9,ACATATTA,-0.0563
10,ATTTGACC,-0.0303
11,GGCGGCCC,-0.00494
12,AAGGTTGC,-0.0716
13,CCCTCGGA,0.373
14,GTTCCTGA,-0.0384
15,CCGGGCCA,0.346
16,GGGAACCC,0.133
17,CGGATCAG,0.334
18,CTAACGGC,-0.00464
19,CCCGCGCA,0.288
20,CTCCGTAC,0.162
21,AGCGGGGA,0.0517
22,AATGAGGA,-0.177
23,AAGTGCAC,0.0238
24,GATTCGGA,0.29
25,CCGGGATC,0.453

row,Sequence,PBM E-score
1,CACGGGAG,0.0682
2,ACTGGCGG,0.153
3,GTTCGGGA,0.233
4,TCCGGCAA,0.356
5,CTAAGAAG,-0.0671
6,AGCCGGGA,0.3
7,AGGTTCCC,-0.0087
8,GCAGCCAC,0.0849
9,GTACTCGA,-0.0779
10,CTCTCTGC,-0.0361
11,GCCGGAAA,0.42
12,CCCCCGAG,-0.0658
13,ACCGCGGT,0.4
14,AGGAAGAG,-0.0084
15,TGACGCAA,-0.165
16,ACAATAGT,-0.0518
17,AAAGAGGA,-0.131
18,CCCGCAGG,0.142
19,CACCGCGA,0.032
20,AGCCGAGC,0.267
21,GTAACGCA,0.0163
22,CGGTGTAC,-0.0705

# From the supplement of paper PMC3334620
